Reference: PubChem BioAssay
The source made the active and inactive calls.

biological target: NADPH oxidase 4 (Homo sapiens) (UniProt Q9NPH5); assay: NOX4-dependent H2O2 signal modulators, primary screen, NOX inhibitor project, cell-based, HEK293-NOX4, tetracycline-induced, Amplex Red fluorescence (AID 1160); settings: 45 min, higher = more signal, called active from +8 up or from −8 down
Sequence (Q9NPH5 whole entry, looked up): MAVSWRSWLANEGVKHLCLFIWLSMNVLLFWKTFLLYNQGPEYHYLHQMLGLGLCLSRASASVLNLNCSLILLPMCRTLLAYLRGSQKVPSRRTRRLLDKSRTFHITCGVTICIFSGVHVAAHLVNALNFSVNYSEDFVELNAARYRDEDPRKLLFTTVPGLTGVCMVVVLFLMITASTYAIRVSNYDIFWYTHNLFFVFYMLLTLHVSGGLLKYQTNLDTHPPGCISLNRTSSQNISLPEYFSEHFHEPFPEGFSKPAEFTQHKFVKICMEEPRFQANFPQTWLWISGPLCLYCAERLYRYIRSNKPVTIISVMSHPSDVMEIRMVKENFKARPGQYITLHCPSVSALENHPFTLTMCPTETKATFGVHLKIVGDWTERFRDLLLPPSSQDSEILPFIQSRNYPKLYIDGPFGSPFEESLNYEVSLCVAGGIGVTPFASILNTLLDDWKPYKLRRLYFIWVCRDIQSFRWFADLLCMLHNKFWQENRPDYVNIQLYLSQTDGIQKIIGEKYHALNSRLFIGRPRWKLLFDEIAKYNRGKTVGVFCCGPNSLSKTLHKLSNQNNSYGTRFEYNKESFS

SMILES	z-score
C[C@]1(C(=O)O)c2ccccc2C(=O)N(Cc2cc(C(F)(F)F)cc(C(F)(F)F)c2)[C@H]1c1ccc(CO)cc1	0.0284 (inactive)
COC(=O)C(CC#Cc1ccc2c(c1)[C@]1(C(=O)N2)[C@H](c2ccc(OCCO)cc2)N2[C@H](c3ccccc3)[C@H](c3ccccc3)OC(=O)[C@H]2[C@@H]1C(N)=O)C(=O)OC	0.784 (inactive)
CN1C(=O)C2C=CC(C(O)c3ccc(I)cc3)N(N(c3ccccc3)c3ccccc3)C2C1=O (configuration not stated)	1.23 (inactive)
COc1ccc([Si](C)(C)[C@@H]2[C@@H](CC(=O)N(CCO)Cc3ccccc3)O[C@]3(C(=O)N(Cc4cccc(I)c4)c4ccccc43)[C@H]2C)cc1	1.19 (inactive)
COc1ccc([Si](C)(C)[C@H]2[C@H](CC(=O)N3CCC[C@H]3CO)O[C@@]3(C(=O)N(Cc4cccc(N5CCCCC5=O)c4)c4ccccc43)[C@@H]2C)cc1	1.44 (inactive)
O=C1C2C=CC(C(O)C3CCCCC3)N(Nc3ccccc3F)C2C(=O)N1c1ccccc1 (configuration not stated)	-4.15 (inactive)
C=C(COC)/C(=C/C[C@@H](OC(C)=O)c1cccc(OCCO)c1)c1cnc2ccccc2c1	-0.77 (inactive)
COC(=O)C1=CC(c2ccc(CO)cc2)=CC(C2CC2)N(Cc2cc3c(cc2Br)OCO3)C=C1C(=O)OC (configuration not stated)	-0.385 (inactive)
O=C/C=C/c1ccc(-c2ccccc2)cc1	-1.85 (inactive)
COc1ccc(C(O)C2C=CC3C(=O)N(C)C(=O)C3N2Nc2ccccc2)cc1 (configuration not stated)	-2.67 (inactive)
COCCOC(=O)N1C(=O)[C@@]2(c3cc(C#CCNC(N)=O)ccc31)[C@H](c1ccccc1OCCO)N1[C@H](c3ccccc3)[C@H](c3ccccc3)OC(=O)[C@H]1[C@@H]2C(=O)N1CCCCCCC1	1.05 (inactive)
CC1C2C(CCCO)=CC(C3C(=O)N(C(N)=O)C(=O)C23)N1Cc1cccc(OC(F)(F)F)c1 (configuration not stated)	0.509 (inactive)
CCCC=C(CCC)[C@@H](NC(=O)c1ccc(C(=O)OC)cc1)c1ccc(C(=O)OC)cc1	-3.29 (inactive)
COc1ccc(C#Cc2ccc3c(c2)[C@]2(C(=O)N3)[C@H](c3ccccc3OCCO)N3[C@H](c4ccccc4)[C@H](c4ccccc4)OC(=O)[C@H]3[C@@H]2C(=O)NC[C@H](O)c2ccccc2)cc1	0.243 (inactive)
C=C(C(=O)CC[C@@H](OC(=O)c1ccccc1-c1ccccc1C(=O)O)c1cccc(OCCO)c1)C(C)C	1.06 (inactive)
C[C@]1(C(=O)NC2CC2)c2ccccc2C(=O)N(Cc2cc(F)cc(C(F)(F)F)c2)[C@H]1c1ccc(CO)cc1	-0.978 (inactive)
C=C(COC)C(=O)CC[C@H](OC(C)=O)c1ccccc1OCCO	0.456 (inactive)
CCOC(=O)C[C@H]1[C@H](OC(=O)Cc2ccc3c(c2)OCO3)[C@@H](NC(=O)CC(C)C)c2cc(OCCCO)ccc2N1C(=O)c1ccc2ccccc2n1	-0.356 (inactive)
O=C1C[C@@](C(=O)NCC(F)(F)F)(c2ccc([N+](=O)[O-])cc2)[C@@H](c2ccc(CO)cc2I)N1CC12CC3CC(CC(C3)C1)C2	-0.564 (inactive)
COc1cc(CO)cc(I)c1O[C@H]1C=C(C(=O)NCCO)C[C@@H](N(CCN2CCOCC2)C(=O)C2CCCO2)[C@@H]1O (some centres not stated)	0.225 (inactive)
O=C1C2C=CC(C(O)C(c3ccccc3)c3ccccc3)N(Nc3ccccc3F)C2C(=O)N1c1ccccc1 (configuration not stated)	-2.28 (inactive)
COC(=O)C[C@H]1O[C@]2(C(=O)N(C)c3ccccc32)[C@@H](C)[C@@H]1[Si](C)(C)c1ccccc1	0.176 (inactive)
CC(C)(C)OC(=O)CC[C@]1(C(=O)N2CCOCC2)COC(c2ccc(OCCCO)cc2)=N1	0.324 (inactive)
C=C(CC1([C@@H](NP(=O)(c2ccccc2)c2ccccc2)[C@H]2C[C@@H]2CCCC)CC1)c1cccc(OC)c1	-1.36 (inactive)
COc1ccc(C(=O)Nc2cccc(CN3C(=O)[C@]4(O[C@H](CC(=O)N(CCO)Cc5ccccc5)[C@@H]([Si](C)(C)c5ccc(OC)cc5)[C@@H]4C)c4ccccc43)c2)cc1	0.871 (inactive)
CC[C@@H](O[Si](C#C[Si](C(C)C)(C(C)C)C(C)C)(C(C)C)C(C)C)c1cn([C@H](CO)Cc2ccccc2)nn1	0.408 (inactive)

biological target: NADPH oxidase 5 (Homo sapiens) (UniProt Q96PH1); assay: NOX5-dependent H2O2 signal modulators, primary screen, NOX inhibitor project, cell-based, HEK293-NOX5, Amplex Red fluorescence (AID 1161); settings: HEK293-NOX5, ionomycin, 45 min, higher = more signal
Sequence (Q96PH1 whole entry, looked up): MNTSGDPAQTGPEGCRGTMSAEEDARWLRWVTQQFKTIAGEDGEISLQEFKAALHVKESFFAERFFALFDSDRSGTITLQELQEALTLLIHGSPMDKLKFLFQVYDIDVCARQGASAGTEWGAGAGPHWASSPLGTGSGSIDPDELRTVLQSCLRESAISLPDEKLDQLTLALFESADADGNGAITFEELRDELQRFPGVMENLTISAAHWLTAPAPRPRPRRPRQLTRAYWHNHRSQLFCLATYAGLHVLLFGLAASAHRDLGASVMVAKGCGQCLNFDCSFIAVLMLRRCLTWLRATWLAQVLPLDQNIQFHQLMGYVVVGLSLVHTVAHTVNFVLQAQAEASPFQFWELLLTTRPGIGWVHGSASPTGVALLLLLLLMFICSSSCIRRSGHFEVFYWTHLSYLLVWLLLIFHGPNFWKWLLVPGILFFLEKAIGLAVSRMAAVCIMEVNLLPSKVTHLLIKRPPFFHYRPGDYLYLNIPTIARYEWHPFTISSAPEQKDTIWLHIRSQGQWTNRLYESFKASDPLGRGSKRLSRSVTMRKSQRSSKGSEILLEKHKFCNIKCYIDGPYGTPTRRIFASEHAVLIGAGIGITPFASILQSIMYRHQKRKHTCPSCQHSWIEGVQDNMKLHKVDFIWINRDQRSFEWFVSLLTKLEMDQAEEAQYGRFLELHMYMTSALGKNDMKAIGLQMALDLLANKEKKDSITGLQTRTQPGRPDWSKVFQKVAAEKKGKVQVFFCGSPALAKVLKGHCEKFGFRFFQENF

SMILES	z-score
COc1cc(Cc2cc3c(c(-c4ccccc4)n2)[Si](C(C)C)(C(C)C)OC3)cc(OC)c1OC	0.0407
COCCOC(=O)N1C(=O)[C@@]2(c3cc(C#CCC(C(=O)OC)C(=O)OC)ccc31)[C@H](C(N)=O)[C@H]1C(=O)O[C@H](c3ccccc3)[C@H](c3ccccc3)N1[C@@H]2c1ccccc1OCCO	-1.13
C[C@@]1([C@@H](NS(=O)(=O)c2cccc3cccnc23)c2ccc(-c3ccccc3)cc2)C[C@H]1C1CCCCC1	-1.99
C=C(C(=O)CC[C@@H](OC(=O)c1ccccc1-c1ccccc1C(=O)O)c1ccc(CO)o1)C(C)C	-0.213
CCOC(=O)C1=CCC(c2cccn2C(=O)OC(C)(C)C)N(S(=O)(=O)c2ccc(C)cc2)C1 (configuration not stated)	0.499
O=C1N(Cc2ccccc2)c2ccccc2C[C@@]12N=C(c1ccc(OCCCO)cc1)O[C@H]2c1ccccc1	-1.67
Cc1ccc(S[C@]2(C(=O)NC3CC3)CC(=O)N(C3Cc4ccccc4C3)[C@@H]2c2ccc(CO)cc2I)cc1	1.41
CCc1cccc(NC(=O)O[C@H]2[C@H](OC(=O)Nc3ccccc3-c3ccccc3)[C@H](OC(=O)Nc3ccccc3-c3ccccc3)[C@@H](OC)O[C@@H]2CO)c1	-1.01
CC(C)C[C@H]1NC(=O)CNC(=O)[C@@]23C(=O)N[C@@H](Cc4ccccc4)C2[C@H](C)[C@@]2(C)O[C@H]2C3/C=C/C/C=C\CNC1=O (some centres not stated)	-0.495
C=C(/C=C\CNS(=O)(=O)c1ccc(C)cc1)[C@H](O)[C@H]1CCCN1S(=O)(=O)c1ccccc1[N+](=O)[O-]	-1.77
C[C@]1(C(=O)O)c2ccccc2C(=O)N(Cc2cc(C(F)(F)F)cc(C(F)(F)F)c2)[C@H]1c1ccc(CO)cc1	-0.714
COC(=O)C(CC#Cc1ccc2c(c1)[C@]1(C(=O)N2)[C@H](c2ccc(OCCO)cc2)N2[C@H](c3ccccc3)[C@H](c3ccccc3)OC(=O)[C@H]2[C@@H]1C(N)=O)C(=O)OC	0.345
CN1C(=O)C2C=CC(C(O)c3ccc(I)cc3)N(N(c3ccccc3)c3ccccc3)C2C1=O (configuration not stated)	-0.585
COc1ccc([Si](C)(C)[C@@H]2[C@@H](CC(=O)N(CCO)Cc3ccccc3)O[C@]3(C(=O)N(Cc4cccc(I)c4)c4ccccc43)[C@H]2C)cc1	1.43
COc1ccc([Si](C)(C)[C@H]2[C@H](CC(=O)N3CCC[C@H]3CO)O[C@@]3(C(=O)N(Cc4cccc(N5CCCCC5=O)c4)c4ccccc43)[C@@H]2C)cc1	4.92
O=C1C2C=CC(C(O)C3CCCCC3)N(Nc3ccccc3F)C2C(=O)N1c1ccccc1 (configuration not stated)	-4.19
C=C(COC)/C(=C/C[C@@H](OC(C)=O)c1cccc(OCCO)c1)c1cnc2ccccc2c1	-2.27
COC(=O)C1=CC(c2ccc(CO)cc2)=CC(C2CC2)N(Cc2cc3c(cc2Br)OCO3)C=C1C(=O)OC (configuration not stated)	0.857

SMILES	z-score
O=C/C=C/c1ccc(-c2ccccc2)cc1	0.605
COc1ccc(C(O)C2C=CC3C(=O)N(C)C(=O)C3N2Nc2ccccc2)cc1 (configuration not stated)	-1.96
COCCOC(=O)N1C(=O)[C@@]2(c3cc(C#CCNC(N)=O)ccc31)[C@H](c1ccccc1OCCO)N1[C@H](c3ccccc3)[C@H](c3ccccc3)OC(=O)[C@H]1[C@@H]2C(=O)N1CCCCCCC1	0.903
CC1C2C(CCCO)=CC(C3C(=O)N(C(N)=O)C(=O)C23)N1Cc1cccc(OC(F)(F)F)c1 (configuration not stated)	0.107
CCCC=C(CCC)[C@@H](NC(=O)c1ccc(C(=O)OC)cc1)c1ccc(C(=O)OC)cc1	1.5
COc1ccc(C#Cc2ccc3c(c2)[C@]2(C(=O)N3)[C@H](c3ccccc3OCCO)N3[C@H](c4ccccc4)[C@H](c4ccccc4)OC(=O)[C@H]3[C@@H]2C(=O)NC[C@H](O)c2ccccc2)cc1	1.32
C=C(C(=O)CC[C@@H](OC(=O)c1ccccc1-c1ccccc1C(=O)O)c1cccc(OCCO)c1)C(C)C	-0.442
C[C@]1(C(=O)NC2CC2)c2ccccc2C(=O)N(Cc2cc(F)cc(C(F)(F)F)c2)[C@H]1c1ccc(CO)cc1	-1.46
C=C(COC)C(=O)CC[C@H](OC(C)=O)c1ccccc1OCCO	-1.41
CCOC(=O)C[C@H]1[C@H](OC(=O)Cc2ccc3c(c2)OCO3)[C@@H](NC(=O)CC(C)C)c2cc(OCCCO)ccc2N1C(=O)c1ccc2ccccc2n1	-1.54
O=C1C[C@@](C(=O)NCC(F)(F)F)(c2ccc([N+](=O)[O-])cc2)[C@@H](c2ccc(CO)cc2I)N1CC12CC3CC(CC(C3)C1)C2	0.733
COc1cc(CO)cc(I)c1O[C@H]1C=C(C(=O)NCCO)C[C@@H](N(CCN2CCOCC2)C(=O)C2CCCO2)[C@@H]1O (some centres not stated)	0.235
O=C1C2C=CC(C(O)C(c3ccccc3)c3ccccc3)N(Nc3ccccc3F)C2C(=O)N1c1ccccc1 (configuration not stated)	-1.87
COC(=O)C[C@H]1O[C@]2(C(=O)N(C)c3ccccc32)[C@@H](C)[C@@H]1[Si](C)(C)c1ccccc1	-1.11
CC(C)(C)OC(=O)CC[C@]1(C(=O)N2CCOCC2)COC(c2ccc(OCCCO)cc2)=N1	-1.06
C=C(CC1([C@@H](NP(=O)(c2ccccc2)c2ccccc2)[C@H]2C[C@@H]2CCCC)CC1)c1cccc(OC)c1	-2.78
COc1ccc(C(=O)Nc2cccc(CN3C(=O)[C@]4(O[C@H](CC(=O)N(CCO)Cc5ccccc5)[C@@H]([Si](C)(C)c5ccc(OC)cc5)[C@@H]4C)c4ccccc43)c2)cc1	3.51
CC[C@@H](O[Si](C#C[Si](C(C)C)(C(C)C)C(C)C)(C(C)C)C(C)C)c1cn([C@H](CO)Cc2ccccc2)nn1	-0.133
